Measurements reported in the supplement of paper PMC11732987, “Enantioselective OTUD7B fragment discovery through chemoproteomics screening and high-throughput optimisation” (Communications Chemistry, 2025).

Columns and labels:
Test in all cases: log2 ratio of Biotin-Ahx-Ub-VS probe labelling (fragment/DMSO); higher = less target engagement (more negative = stronger competition), active = hit call of the paper (q ≤ 0.05, log2 ratio ≤ -1)
Settings in all cases: compound concentration: 200 uM; treatment time: 3 h
USP19 = biological target: T1, USP19 (UniProt O94966)
T1 sequence (whole entry): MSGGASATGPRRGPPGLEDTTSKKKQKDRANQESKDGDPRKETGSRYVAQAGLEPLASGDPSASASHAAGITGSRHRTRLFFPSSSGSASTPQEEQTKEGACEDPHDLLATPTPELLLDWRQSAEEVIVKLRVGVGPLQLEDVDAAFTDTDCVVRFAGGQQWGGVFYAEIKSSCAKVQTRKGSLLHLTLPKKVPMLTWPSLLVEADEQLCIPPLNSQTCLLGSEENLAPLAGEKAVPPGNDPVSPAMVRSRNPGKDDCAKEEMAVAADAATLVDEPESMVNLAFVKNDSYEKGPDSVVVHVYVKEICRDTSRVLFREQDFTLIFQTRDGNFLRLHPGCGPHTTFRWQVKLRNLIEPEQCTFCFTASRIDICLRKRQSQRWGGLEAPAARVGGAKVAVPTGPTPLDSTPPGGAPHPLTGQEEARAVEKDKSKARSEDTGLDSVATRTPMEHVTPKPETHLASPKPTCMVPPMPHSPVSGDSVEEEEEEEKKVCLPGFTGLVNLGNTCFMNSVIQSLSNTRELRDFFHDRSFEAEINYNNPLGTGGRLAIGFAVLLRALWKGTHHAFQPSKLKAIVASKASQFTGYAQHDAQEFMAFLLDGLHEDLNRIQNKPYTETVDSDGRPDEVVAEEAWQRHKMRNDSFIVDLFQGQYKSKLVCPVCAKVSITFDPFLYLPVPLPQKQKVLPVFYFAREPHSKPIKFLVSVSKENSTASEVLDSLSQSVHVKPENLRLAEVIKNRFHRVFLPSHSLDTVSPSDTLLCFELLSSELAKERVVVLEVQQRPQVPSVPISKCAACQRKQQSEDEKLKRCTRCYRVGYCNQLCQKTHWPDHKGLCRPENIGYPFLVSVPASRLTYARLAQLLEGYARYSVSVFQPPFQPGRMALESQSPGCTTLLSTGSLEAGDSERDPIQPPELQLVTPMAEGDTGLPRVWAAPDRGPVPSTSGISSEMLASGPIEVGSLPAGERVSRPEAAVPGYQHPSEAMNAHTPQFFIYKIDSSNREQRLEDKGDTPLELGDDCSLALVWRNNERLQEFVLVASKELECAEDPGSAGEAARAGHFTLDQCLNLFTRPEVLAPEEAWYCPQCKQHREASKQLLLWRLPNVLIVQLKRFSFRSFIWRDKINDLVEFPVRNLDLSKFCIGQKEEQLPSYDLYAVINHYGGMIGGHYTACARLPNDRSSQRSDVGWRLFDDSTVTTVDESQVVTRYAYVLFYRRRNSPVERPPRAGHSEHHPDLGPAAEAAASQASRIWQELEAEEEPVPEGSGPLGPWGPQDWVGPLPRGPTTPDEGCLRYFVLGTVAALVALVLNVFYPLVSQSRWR
Summary of the method: (§1)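 Global-median-normalised Spectronaut label-free quantities were compared by unpaired t-test, and values are average log2 ratios of fragment over vehicle. Only proteins with ≥2 unique peptides were used. HEK293T lysate (495 µg per sample) was treated in triplicate with fragment at 200 µM or vehicle for 3 h and then with Biotin-Ahx-Ub-VS at 0.5 µM final for 1 h. Labelled DUBs were then NeutrAvidin-enriched, digested with LysC and trypsin, and run by diaPASEF LC-MS/MS.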

USP22 = biological target: T2, USP22 (UniProt Q9UPT9)
T2 sequence (whole entry): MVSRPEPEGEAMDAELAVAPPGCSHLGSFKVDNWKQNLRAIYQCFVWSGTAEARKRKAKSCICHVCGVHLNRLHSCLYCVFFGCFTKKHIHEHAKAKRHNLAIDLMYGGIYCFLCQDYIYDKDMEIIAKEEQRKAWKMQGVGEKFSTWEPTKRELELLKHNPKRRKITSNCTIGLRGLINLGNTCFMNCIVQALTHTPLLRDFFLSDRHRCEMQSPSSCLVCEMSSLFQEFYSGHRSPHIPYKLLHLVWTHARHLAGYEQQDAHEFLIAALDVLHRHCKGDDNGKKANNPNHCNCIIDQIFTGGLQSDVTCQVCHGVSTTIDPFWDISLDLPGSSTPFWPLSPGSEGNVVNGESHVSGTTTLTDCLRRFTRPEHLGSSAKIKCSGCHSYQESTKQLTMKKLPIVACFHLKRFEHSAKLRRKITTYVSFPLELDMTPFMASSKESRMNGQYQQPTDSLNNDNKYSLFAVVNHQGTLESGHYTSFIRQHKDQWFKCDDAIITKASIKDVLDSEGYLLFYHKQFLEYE
Summary of the method: as §1

USP24 = USP24 (UniProt Q9UPU5)
Summary of the method: as §1

USP25 = biological target: T3, USP25 (UniProt Q9UHP3)
T3 sequence (whole entry): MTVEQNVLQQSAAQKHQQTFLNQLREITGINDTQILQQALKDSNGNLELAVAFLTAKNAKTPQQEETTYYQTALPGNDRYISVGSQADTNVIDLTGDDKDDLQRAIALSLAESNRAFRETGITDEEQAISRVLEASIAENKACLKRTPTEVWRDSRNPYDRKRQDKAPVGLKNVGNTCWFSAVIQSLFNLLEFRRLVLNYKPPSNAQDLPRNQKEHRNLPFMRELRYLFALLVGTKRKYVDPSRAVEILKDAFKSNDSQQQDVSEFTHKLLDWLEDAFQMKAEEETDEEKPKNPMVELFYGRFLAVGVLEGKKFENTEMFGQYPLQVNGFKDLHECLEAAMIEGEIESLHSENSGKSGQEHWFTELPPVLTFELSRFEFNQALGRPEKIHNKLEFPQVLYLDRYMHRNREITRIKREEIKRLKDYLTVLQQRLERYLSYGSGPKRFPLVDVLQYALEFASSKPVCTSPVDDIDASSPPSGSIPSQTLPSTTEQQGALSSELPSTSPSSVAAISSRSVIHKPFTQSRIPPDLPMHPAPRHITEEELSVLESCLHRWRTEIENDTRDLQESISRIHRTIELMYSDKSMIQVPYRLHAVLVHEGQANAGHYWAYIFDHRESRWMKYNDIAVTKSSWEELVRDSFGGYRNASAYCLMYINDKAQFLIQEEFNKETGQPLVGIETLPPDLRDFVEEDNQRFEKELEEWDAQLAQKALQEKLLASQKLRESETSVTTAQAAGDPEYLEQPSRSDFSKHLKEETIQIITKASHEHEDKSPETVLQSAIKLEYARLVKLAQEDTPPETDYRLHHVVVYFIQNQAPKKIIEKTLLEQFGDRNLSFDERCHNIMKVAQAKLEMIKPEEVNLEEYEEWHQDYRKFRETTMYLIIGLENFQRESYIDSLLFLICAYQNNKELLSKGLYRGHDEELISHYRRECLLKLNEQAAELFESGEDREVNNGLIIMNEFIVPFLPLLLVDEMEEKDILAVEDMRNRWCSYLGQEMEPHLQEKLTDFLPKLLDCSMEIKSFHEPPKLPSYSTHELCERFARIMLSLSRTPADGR
Summary of the method: as §1

USP28 = biological target: T4, USP28 (UniProt Q96RU2)
T4 sequence (whole entry): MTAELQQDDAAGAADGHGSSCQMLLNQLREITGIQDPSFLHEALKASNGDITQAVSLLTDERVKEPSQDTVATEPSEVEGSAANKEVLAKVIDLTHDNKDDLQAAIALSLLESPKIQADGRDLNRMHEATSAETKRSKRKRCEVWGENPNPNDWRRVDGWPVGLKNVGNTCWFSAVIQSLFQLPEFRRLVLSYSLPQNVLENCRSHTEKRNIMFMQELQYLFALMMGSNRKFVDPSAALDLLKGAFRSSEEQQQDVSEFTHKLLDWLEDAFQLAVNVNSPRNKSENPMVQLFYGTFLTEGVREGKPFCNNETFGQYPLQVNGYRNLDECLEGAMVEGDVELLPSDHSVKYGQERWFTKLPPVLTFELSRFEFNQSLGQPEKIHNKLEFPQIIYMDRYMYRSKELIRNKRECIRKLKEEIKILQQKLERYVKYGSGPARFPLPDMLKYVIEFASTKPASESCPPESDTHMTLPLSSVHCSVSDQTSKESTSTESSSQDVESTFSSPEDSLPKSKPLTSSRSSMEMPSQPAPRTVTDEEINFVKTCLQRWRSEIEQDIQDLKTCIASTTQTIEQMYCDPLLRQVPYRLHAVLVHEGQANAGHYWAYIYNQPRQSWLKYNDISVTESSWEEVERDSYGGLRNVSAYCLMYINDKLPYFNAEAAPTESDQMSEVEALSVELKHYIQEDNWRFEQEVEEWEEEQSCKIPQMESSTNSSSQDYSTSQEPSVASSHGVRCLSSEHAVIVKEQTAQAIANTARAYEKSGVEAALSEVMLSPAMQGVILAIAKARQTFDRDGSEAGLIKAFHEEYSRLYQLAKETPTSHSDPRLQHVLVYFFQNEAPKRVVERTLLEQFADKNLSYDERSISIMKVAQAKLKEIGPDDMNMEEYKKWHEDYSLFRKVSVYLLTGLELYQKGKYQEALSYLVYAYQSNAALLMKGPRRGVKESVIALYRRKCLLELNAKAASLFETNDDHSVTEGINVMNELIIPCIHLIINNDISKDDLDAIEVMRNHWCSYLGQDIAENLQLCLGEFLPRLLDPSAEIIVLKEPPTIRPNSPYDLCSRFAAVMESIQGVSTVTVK
Summary of the method: as §1

Measured: log2 ratio of Biotin-Ahx-Ub-VS probe labelling

USP24, sequence (Q9UPU5 whole entry): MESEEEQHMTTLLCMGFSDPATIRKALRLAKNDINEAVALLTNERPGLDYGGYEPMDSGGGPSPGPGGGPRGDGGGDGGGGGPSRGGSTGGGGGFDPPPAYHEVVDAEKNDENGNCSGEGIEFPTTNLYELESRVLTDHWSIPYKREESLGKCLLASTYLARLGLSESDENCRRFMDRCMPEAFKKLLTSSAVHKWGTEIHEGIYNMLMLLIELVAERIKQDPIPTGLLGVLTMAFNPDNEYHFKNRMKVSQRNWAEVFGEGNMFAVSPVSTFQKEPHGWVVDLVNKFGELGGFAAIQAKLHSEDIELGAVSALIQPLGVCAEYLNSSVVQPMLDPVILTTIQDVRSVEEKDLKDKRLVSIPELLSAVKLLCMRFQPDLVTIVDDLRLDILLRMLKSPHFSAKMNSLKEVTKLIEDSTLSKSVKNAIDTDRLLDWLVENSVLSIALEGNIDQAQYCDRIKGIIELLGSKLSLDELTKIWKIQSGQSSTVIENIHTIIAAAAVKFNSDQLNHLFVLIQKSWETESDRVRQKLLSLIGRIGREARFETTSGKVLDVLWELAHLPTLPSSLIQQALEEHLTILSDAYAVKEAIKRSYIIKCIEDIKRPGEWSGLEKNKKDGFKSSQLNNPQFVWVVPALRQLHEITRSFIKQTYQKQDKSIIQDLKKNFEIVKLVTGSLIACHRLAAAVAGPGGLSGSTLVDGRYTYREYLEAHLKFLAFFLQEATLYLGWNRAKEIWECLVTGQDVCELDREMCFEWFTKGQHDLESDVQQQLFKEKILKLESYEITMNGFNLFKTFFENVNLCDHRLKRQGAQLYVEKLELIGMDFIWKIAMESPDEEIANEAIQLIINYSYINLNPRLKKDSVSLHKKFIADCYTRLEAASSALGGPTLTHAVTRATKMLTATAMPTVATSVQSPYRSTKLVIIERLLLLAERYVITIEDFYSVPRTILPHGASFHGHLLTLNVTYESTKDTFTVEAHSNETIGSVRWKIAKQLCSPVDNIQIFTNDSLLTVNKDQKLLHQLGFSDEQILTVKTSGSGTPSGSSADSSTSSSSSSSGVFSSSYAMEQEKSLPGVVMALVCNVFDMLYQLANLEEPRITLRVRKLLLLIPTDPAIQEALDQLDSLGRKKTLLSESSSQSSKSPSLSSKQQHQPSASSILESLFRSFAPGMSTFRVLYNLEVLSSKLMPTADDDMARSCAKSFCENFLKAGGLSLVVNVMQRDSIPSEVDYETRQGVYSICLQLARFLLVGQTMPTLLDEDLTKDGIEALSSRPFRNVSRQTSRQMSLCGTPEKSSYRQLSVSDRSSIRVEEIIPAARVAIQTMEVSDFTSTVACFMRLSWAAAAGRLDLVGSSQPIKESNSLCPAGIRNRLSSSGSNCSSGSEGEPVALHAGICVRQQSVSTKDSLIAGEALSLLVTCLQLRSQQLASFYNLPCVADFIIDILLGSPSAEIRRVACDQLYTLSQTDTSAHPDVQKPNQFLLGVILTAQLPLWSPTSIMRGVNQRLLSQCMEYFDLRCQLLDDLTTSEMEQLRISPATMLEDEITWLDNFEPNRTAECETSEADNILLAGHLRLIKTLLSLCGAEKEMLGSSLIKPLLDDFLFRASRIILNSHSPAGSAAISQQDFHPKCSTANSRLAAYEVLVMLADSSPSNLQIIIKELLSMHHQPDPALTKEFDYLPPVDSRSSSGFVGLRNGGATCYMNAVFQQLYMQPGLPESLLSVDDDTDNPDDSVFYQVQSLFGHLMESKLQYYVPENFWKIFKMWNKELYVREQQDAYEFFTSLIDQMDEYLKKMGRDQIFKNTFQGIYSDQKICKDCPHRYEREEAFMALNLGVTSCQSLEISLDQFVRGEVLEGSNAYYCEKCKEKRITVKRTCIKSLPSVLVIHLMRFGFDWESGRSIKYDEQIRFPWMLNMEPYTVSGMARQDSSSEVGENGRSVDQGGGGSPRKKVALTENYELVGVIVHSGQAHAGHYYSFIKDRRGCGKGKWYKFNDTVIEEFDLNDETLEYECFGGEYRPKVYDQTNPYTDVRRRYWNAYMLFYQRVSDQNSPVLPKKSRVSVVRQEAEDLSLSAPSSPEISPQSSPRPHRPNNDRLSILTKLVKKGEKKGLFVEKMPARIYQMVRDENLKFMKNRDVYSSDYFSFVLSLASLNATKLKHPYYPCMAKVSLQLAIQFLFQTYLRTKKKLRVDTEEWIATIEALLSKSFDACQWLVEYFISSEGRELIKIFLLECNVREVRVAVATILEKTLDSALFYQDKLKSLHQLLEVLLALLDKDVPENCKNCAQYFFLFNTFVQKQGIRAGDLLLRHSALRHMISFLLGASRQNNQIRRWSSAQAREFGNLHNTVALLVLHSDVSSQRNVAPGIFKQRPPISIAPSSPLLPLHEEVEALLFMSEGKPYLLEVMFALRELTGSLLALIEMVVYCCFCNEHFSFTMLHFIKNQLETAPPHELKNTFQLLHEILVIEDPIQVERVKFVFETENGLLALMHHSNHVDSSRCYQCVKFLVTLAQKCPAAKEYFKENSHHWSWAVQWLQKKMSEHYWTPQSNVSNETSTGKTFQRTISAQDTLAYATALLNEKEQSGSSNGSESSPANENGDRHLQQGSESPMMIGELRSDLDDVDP

O=C(CCl)N(C1=CCCCC1)C1CC1
inactive: USP19 -0.0989 | USP22 -0.481 | USP24 -0.573 | USP25 -0.226 | USP28 -0.185
